# Test results from PubChem BioAssay.
# Where “and” joins values, the source holds several entries; their conditions need not be identical. Identical values can stand only once. Results filed as inconclusive are left out. Calls of active or inactive are those of the source.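 Rule for the calls, unless noted: active = response below a set limit, under 55% cells CD8-positive and vesicle-bound, and CD8 cells' 90th-percentile brightness under 279; inactive = the rest.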
# Assays:
# [1] = rapamycin-like changes in RPL19A-GFP expression – cell-based, S. cerevisiae, multiplex flow cytometry, primary screen (AID 1862; in the data active = percent of DMSO control GFP below about 86%;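 note: lower values mimic rapamycin by blocking the RPL19A rise seen in DMSO cells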); details: S. cerevisiae RPL19A-GFP strain, flow cytometry fluorescence, 3 h; at 10 µM; stronger effect = lower value
# [2] = TOR pathway GLN3 branch reporter MEP2-GFP changes – S. cerevisiae, multiplex flow cytometry, primary screen (AID 1867;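 active = GFP response, as percent of the DMSO control, above the screen-wide mean plus 3 SD, about 139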;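 note: median GFP channel fluorescence of barcode-gated MEP2-GFP cells measured by flow cytometry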); details: S. cerevisiae MEP2-GFP strain, 3 h, at 10 µM, stronger effect = higher value, 100% means same as DMSO wells
# [3] = TOR pathway RTG branch CIT2 reporter changes – S. cerevisiae, GFP fusion, multiplex flow cytometry, primary screen (AID 1870;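 active = percent response above a set limit, the screen-wide mean plus 3 SD, cut at about 130% in these data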;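 note: barcoded CIT2-GFP strain pooled with four other GFP strains with rapamycin as positive control; median GFP fluorescence per well over plate mean of DMSO wells so 100% = DMSO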); details: S. cerevisiae CIT2-GFP expression, 3 h, at 10 µM, stronger effect = higher value
# [4] = TOR pathway LAP4-GFP level changes – S. cerevisiae, multiplex flow cytometry, primary screen (AID 1873;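 active = GFP signal, as percent of the solvent control, above the screen mean plus 3 SD, about 149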); details: S. cerevisiae LAP4-GFP expression, 3 h, at 10 µM, stronger effect = higher value
# [5] = yeast AGP1-GFP level changes, GLN3 branch – cell-based, multiplex flow cytometry, S. cerevisiae, primary screen (AID 1887;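 active = GFP signal above the screen-wide mean plus 3 SD, that is over about 124.5% of the solvent control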;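 note: AGP1-GFP fusion strain of S. cerevisiae within a five-strain barcoded multiplex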); details: 3 h, at 10 µM, stronger effect = higher value
# [6] = reduced mouse 2C T cell binding to pMHC/ICAM-1 vesicles – MLPCN validation set, flow cytometry, LFA-1/ICAM-1 modulator project, pilot screen (AID 2523); details: 2C mouse CD8+ T cells, at 7 µM, stronger effect = lower value; double positive events: measured here: CD8+/vesicle+ event percentage;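 for vesicle binding response: mean PE anti-B7-1 fluorescence of CD8+ cells relative to row control; 100% = QL9-loaded vesicles with DMSO vehicle in the same plate row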
# [7] = molecular target: Integrin beta-1 (Homo sapiens) + Integrin alpha-4 (Homo sapiens) (UniProt P13612+P05556); assay: alpha4beta1 integrin LIBS antibody binding reduction – U937 cells, HUTS-21 mAb, flow cytometry, validation set, VLA-4 allosteric modulator project, pilot screen (AID 2674;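 active = inhibition above 50%, about 3 SD of the validation set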;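 note: antibody binding induced by the VLA-4 ligand LDV present at three times its Kd; 0% = LDV ligand with antibody and no compound and 100% = antibody without LDV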); details: HUTS-21 LIBS mAb binding, at 6.7 µM, stronger effect = higher value, binding induced by LDV ligand
# Chain of Integrin beta-1 (Homo sapiens) + Integrin alpha-4 (Homo sapiens) (P05556 whole entry, looked up): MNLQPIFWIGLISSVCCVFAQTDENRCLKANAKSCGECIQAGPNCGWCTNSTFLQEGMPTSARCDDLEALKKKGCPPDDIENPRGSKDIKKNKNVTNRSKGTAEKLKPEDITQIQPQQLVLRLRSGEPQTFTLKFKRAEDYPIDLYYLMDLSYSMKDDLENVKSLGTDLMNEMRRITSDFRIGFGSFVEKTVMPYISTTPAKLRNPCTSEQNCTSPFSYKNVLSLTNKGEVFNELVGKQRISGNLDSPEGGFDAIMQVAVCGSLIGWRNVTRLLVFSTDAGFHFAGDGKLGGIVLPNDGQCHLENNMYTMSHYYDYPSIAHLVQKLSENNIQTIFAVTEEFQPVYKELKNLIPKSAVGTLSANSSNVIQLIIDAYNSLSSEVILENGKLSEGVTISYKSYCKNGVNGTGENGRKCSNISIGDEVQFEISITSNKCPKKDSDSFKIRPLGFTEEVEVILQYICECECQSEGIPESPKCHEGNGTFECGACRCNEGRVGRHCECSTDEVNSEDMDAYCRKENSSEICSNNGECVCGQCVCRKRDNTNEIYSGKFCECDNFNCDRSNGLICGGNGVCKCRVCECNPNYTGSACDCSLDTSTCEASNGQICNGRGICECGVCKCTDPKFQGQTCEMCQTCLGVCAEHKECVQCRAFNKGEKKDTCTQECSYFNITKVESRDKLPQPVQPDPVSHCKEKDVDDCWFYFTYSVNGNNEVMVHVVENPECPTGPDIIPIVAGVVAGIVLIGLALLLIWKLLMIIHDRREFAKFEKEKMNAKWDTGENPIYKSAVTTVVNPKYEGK
# Chain of Integrin beta-1 (Homo sapiens) + Integrin alpha-4 (Homo sapiens) (P13612 whole entry, looked up): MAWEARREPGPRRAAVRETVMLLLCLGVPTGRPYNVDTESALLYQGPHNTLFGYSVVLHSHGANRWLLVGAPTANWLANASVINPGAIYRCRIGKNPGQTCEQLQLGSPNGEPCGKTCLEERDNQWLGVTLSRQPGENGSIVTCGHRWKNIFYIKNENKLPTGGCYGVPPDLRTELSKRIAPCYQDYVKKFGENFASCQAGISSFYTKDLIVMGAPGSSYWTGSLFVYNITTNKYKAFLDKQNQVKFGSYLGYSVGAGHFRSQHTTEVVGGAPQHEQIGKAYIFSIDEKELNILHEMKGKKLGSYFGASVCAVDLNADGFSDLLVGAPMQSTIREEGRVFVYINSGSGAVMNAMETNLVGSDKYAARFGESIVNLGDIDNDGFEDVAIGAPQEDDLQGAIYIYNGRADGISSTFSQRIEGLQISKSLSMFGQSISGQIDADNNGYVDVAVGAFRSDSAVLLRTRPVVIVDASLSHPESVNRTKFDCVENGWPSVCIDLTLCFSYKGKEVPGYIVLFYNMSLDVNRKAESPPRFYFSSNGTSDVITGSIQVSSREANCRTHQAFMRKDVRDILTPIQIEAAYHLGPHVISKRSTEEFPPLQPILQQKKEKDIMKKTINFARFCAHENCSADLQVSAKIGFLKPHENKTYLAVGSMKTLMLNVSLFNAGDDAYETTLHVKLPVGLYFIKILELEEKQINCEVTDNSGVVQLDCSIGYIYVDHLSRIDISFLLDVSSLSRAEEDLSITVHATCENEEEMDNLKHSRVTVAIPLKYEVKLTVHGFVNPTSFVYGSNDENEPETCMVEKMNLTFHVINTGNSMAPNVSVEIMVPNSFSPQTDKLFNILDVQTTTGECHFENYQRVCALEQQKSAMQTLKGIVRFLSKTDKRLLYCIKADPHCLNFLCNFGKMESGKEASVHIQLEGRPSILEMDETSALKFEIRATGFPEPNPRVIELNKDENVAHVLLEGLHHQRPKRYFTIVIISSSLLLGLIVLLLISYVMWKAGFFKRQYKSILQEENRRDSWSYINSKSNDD
# [8] = calorie-restriction mimetic ROS inhibitors, yeast – validation compound set, pilot screen (AID 2706;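 active = superoxide response below 65% of plate, a cut near 3 SD across the whole screen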;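 note: yeast exposed to compound for one week at 30 degrees C before staining; 100% = mean of all compound wells on the same plate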); details: S. cerevisiae aging, superoxide DHE fluorescence; at 10 µM; stronger effect = lower value
# [9] = molecular target: Beta-adrenergic receptor kinase 1 (Homo sapiens) (UniProt P25098); assay: GRK2 binders displacing RNA aptamer, biochemical, validation, human GRK2, bead flow cytometry (AID 488806;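 active = aptamer binding inhibition above 30%, about 3 SD of noise from non-fluorescent compounds; inactive = inhibition at or below 30%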); details: bead-bound GRK2, FAM-aptamer displacement, at 10 µM, stronger effect = higher value
# Chain of Beta-adrenergic receptor kinase 1 (Homo sapiens) (P25098 whole entry, looked up): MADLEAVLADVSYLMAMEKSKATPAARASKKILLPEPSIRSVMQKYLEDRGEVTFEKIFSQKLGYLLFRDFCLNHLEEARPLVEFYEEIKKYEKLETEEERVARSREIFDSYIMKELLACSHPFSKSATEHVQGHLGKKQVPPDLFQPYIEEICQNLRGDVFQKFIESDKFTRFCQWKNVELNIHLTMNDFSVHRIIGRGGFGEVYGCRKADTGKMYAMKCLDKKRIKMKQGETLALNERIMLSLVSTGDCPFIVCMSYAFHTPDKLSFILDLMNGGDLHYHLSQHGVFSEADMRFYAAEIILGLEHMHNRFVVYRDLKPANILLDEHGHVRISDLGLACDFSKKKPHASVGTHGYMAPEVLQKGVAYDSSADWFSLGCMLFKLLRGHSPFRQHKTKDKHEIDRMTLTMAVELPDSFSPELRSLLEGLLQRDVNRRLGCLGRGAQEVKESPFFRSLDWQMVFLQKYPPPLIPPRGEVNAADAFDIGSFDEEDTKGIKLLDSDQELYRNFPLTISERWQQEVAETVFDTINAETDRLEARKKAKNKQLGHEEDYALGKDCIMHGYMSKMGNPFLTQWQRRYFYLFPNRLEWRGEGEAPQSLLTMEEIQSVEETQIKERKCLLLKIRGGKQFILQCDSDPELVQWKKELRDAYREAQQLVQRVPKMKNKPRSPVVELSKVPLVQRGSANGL
# [10] = molecular target: Beta-2 adrenergic receptor (Homo sapiens) (UniProt P07550); assay: agonist-induced loss of surface beta2AR – cell-based, FAP fluorogen, flow cytometry, validation set, pilot screen (AID 504459;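 active = percent response above 42, roughly 3 SD of non-fluorescent test compounds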;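 note: agonist-driven loss of surface beta2AR via internalization measured by FAP dye flow cytometry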); details: Am2.2-beta2AR cells, at 10 µM, stronger effect = higher value
# Chain of Beta-2 adrenergic receptor (Homo sapiens) (P07550 whole entry, looked up): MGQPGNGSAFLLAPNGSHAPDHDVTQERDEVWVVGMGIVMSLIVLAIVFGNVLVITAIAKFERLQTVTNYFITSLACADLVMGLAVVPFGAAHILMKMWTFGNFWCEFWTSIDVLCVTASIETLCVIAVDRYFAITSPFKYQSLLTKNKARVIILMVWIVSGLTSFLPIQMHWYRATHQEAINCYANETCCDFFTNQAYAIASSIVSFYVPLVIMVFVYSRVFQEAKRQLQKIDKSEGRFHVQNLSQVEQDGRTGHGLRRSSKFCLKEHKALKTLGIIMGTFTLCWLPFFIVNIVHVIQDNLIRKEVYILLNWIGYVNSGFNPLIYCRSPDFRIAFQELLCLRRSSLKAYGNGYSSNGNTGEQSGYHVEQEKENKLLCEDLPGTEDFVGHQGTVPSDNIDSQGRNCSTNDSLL
# [11] = molecular target: AP-2 complex subunit beta (Homo sapiens) (UniProt P63010); assay: beta-arrestin/AP2 interaction blockers – biochemical, validation set, GST-AP2 beads, flow cytometry, pilot screen (AID 504541;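 active = inhibition above 54%, about 3 SD of non-fluorescent compounds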;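 note: AP2 carries R879A mutation and is captured from E. coli lysate; bead-bound FITC arrestin peptide fluorescence measuring arrestin peptide binding to AP2; 0% = DMSO wells and 100% = excess unlabeled arrestin peptide control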); details: FITC arrestin peptide, at 10 µM, stronger effect = higher value, AP2 beta2 appendage fragment, R879A mutant
# Chain of AP-2 complex subunit beta (Homo sapiens) (P63010 whole entry, looked up, the tested form may be a part, one chain of several): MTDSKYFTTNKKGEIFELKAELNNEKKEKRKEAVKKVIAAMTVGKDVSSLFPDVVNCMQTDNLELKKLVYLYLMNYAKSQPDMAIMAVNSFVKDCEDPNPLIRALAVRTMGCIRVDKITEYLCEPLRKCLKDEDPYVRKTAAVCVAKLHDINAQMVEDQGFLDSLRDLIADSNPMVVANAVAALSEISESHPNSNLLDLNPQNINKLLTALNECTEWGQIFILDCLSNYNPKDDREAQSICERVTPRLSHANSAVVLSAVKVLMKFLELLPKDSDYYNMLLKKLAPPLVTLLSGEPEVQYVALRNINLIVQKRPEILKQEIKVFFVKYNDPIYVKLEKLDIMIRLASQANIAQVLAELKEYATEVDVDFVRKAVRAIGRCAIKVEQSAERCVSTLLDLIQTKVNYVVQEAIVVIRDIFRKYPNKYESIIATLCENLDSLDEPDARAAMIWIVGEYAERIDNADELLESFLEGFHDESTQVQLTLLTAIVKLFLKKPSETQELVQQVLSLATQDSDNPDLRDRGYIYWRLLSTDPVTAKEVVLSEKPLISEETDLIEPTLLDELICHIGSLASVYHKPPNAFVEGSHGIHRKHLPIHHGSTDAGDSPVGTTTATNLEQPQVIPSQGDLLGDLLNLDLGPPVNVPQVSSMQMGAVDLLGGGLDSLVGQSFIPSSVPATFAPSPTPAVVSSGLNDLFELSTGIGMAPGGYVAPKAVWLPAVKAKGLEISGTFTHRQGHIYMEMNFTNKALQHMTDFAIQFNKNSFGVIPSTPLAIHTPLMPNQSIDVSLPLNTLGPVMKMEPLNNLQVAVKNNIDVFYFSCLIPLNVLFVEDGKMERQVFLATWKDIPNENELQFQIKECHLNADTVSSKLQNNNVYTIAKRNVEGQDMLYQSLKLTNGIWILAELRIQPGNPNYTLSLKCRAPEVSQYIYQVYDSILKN
# [12] = cytosolic pH regulators acting via V-ATPase – S. cerevisiae, pHLuorin, HTS validation (AID 504600; in the data active = response above about 15%;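 note: plate controls were DMSO for no effect and reference compound for full effect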); details: V-ATPase proton transport, at 10 µM, stronger effect = higher value
# [13] = tested on: anti-desmoglein-3 scFv antibody binding to human DSG3; assay: blockers of pathogenic pemphigus antibody–desmoglein-3 binding – biochemical, validation compound set, bead-based, flow cytometry, pilot screen (AID 588368;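 active = binding below the plate cutoff, the plate median minus 3 SD, with a reading above zero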;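 note: signal is the median channel fluorescence of bead-bound GFP antibody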); details: Protein G beads, DSG3-Fc, scFv-GFP binding, at 10 µM, stronger effect = lower value
# [14] = Nile Red efflux blockade in pump-expressing yeast – validation compound set, multiplex, phenotypic, pilot screen (AID 588506;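 active = efflux inhibition above 0.42, the validation set average plus 4 SD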;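 note: Nile Red retained in cells so higher fluorescence means more efflux inhibition; 0 = negative control wells and 1 = enniatin B 25 µM full block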); details: S. cerevisiae pump-expressing triplex, Nile Red efflux flow cytometry; at 10 µM; stronger effect = higher value; the pumps come from Candida albicans
# [15] = molecular target: ATP-binding cassette sub-family B member 6 (Homo sapiens) (UniProt Q9NP58); assay: blockers of ABCB6-driven porphyrin uptake – K562-ABCB6 cells, flow cytometry, validation set, pilot screen (AID 588550;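 active = inhibition above the screen-wide mean plus 3 SD, about 51%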;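 note: 0% = DMSO wells and 100% = benzethonium chloride 70 µM positive control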); details: K562-ABCB6 porphyrin accumulation, 1 h, at 10 µM, stronger effect = higher value
# Chain of ATP-binding cassette sub-family B member 6 (Homo sapiens) (Q9NP58 whole entry, looked up): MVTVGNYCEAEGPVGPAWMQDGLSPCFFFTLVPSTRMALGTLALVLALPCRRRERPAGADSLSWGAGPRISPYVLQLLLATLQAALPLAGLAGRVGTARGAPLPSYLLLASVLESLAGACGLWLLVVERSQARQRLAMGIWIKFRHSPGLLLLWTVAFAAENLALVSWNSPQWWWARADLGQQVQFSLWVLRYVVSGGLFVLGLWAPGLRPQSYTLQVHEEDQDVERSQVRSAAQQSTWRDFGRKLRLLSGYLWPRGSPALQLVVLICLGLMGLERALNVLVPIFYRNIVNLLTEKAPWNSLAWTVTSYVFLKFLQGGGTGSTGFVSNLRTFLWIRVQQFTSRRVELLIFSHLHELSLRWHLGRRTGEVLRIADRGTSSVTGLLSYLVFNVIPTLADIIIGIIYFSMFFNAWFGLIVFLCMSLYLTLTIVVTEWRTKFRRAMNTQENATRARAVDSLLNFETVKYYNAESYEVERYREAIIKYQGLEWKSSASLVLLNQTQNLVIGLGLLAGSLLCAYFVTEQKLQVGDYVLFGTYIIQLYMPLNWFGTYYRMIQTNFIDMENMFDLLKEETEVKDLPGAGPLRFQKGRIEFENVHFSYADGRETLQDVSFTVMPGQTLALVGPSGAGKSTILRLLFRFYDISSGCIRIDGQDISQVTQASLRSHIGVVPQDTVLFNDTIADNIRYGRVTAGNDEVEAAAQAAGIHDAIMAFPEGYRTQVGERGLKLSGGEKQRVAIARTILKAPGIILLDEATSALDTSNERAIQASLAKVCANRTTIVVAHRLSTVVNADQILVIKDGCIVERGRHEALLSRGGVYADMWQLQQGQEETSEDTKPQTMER
# [16] = AML differentiation inducers, ER-HoxA9 marrow cells – cell-based, GFP/MAC1 double positive, flow cytometry, validation set, primary screen (AID 588685;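 active = differentiation response of at least 50%, scaled between solvent and reference control, from cells with both markers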;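 note: compound exposure lasts four days before antibody staining and flow analysis; 0% = DMSO wells and 100% = 5 µM fulvestrant positive control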); details: stronger effect = higher value, normalized: vehicle 0, fulvestrant 100
SMILES,percent of DMSO control GFP [1],GFP response vs DMSO [2],percent response of DMSO control [3],GFP response vs DMSO [4],"GFP response, % of DMSO [5]",double positive events [6],vesicle binding response [6],inhibition [7],superoxide response (% of plate) [8],aptamer binding inhibition [9],response [10],inhibition [11],response [12],binding (% of control) [13],efflux inhibition (fraction of control) [14],inhibition [15],differentiation response [16]
COc1ccc(OC)c(S(=O)(=O)N2CCCc3ccccc32)c1,101% (inactive),104% (inactive),91.3% (inactive),126% (inactive),105% (inactive),58.6%,124% (inactive),15% (inactive),97.2% (inactive),5% (inactive),2.04% (inactive),2.15% (inactive),-1.7% (inactive),105% (inactive),0.18 (inactive),24% (inactive),-8.96% (inactive)
O=C(O)CCCCCNC(=O)Nc1ccc2c(c1)OCCO2,101% (inactive),115% (inactive),112% (inactive),77% (inactive),91.2% (inactive),49.7%,207% (inactive),-12% (inactive),105% (inactive),-3% (inactive),-9.55% (inactive),-7.04% (inactive),-4.4% (inactive),108% (inactive),0.12 (inactive),7% (inactive),-3.28% (inactive)
Clc1ccc(CCNc2ncnc3nc[nH]c23)cc1,97.4% (inactive),108% (inactive),92% (inactive),105% (inactive),99.7% (inactive),60.8%,127% (inactive),0.94% (inactive),108% (inactive),4% (inactive),-5.61% (inactive),5.59% (inactive),-0.06% (inactive),97.2% (inactive),0.08 (inactive),10% (inactive),-0.8% (inactive)
NCCc1cnc[nH]1,89.8% (inactive) and 102% (inactive),129% (inactive) and 104% (inactive),101% (inactive) and 102% (inactive),78.7% (inactive) and 113% (inactive),84.5% (inactive) and 117% (inactive),55.6% and 61.9%,192% (inactive) and 166% (inactive),-33.3% (inactive) and -35.2% (inactive),105% (inactive) and 109% (inactive),3% (inactive) and 0% (inactive),-15.1% (inactive) and -30.5% (inactive),-4.51% (inactive) and -1.77% (inactive),25.1% (active) and 47.3% (active),105% (inactive) and 106% (inactive),0.09 (inactive) and 0.04 (inactive),5% (inactive) and -3% (inactive),-5.73% (inactive) and -4.99% (inactive)
COc1ccccc1NC(=O)N1CCc2[nH]c3ccc(Cl)cc3c2C1,101% (inactive),110% (inactive),102% (inactive),121% (inactive),94% (inactive),62.4%,135% (inactive),-11.8% (inactive),102% (inactive),2% (inactive),-11.2% (inactive),-2.38% (inactive),1.31% (inactive),121% (inactive),-0.42 (inactive),-33% (inactive),18.8% (inactive)
COc1ccc(C(=O)COc2ccc(F)cc2)c(O)c1,106% (inactive),98.3% (inactive),106% (inactive),96% (inactive),97.6% (inactive),60.6%,253% (inactive),-7.72% (inactive),86.7% (inactive),1% (inactive),-9.67% (inactive),1.75% (inactive),2.77% (inactive),94.5% (inactive),-0.04 (inactive),1% (inactive),1.22% (inactive)
C#CCN1C(=O)C(O)(c2c(C)[nH]c3ccccc23)c2ccccc21 (stereo not drawn),103% (inactive),106% (inactive),96% (inactive),103% (inactive),100% (inactive),65%,220% (inactive),-0.31% (inactive),96.9% (inactive),3% (inactive),1% (inactive),2.17% (inactive),-0.83% (inactive),100% (inactive),-0.44 (inactive),3% (inactive),0% (inactive)
O=C(/C=C/c1ccccc1)NCC1(c2ccccc2)CCOCC1,101% (inactive),104% (inactive),101% (inactive),117% (inactive),103% (inactive),64.3%,255% (inactive),-18.2% (inactive),99.2% (inactive),-1% (inactive),-8.35% (inactive),63.9% (active),-9.57% (inactive),97% (inactive),-0.21 (inactive),3% (inactive),-15.2% (inactive)
CC(=O)[C@@H]1[C@@H](C(=O)c2ccc(C)cc2)[C@]2(C(=O)Nc3ccccc32)[C@H]2C=Cc3cc(F)ccc3N12,97.4% (inactive),102% (inactive),90.1% (inactive),117% (inactive),100% (inactive),61.3%,161% (inactive),-119% (inactive),112% (inactive),4% (inactive),40.7% (inactive),4.08% (inactive),-5.02% (inactive),98.9% (inactive),-0.03 (inactive),2% (inactive),8.8% (inactive)
CC(=O)N1c2ccccc2C(C)=CC1(C)C,101% (inactive),107% (inactive),98.3% (inactive),104% (inactive),125% (inactive),64.4%,199% (inactive),-17.3% (inactive),112% (inactive),2% (inactive),-23.5% (inactive),-16.5% (inactive),-0.45% (inactive),109% (inactive),-0.04 (inactive),2% (inactive),-1.05% (inactive)
COc1ccc(CCN2CNc3c(c(=O)n(C)c(=O)n3C)C2)cc1OC,99.8% (inactive),103% (inactive),102% (inactive),118% (inactive),116% (inactive),60.5%,214% (inactive),-1.97% (inactive),93.5% (inactive),-4% (inactive),-3.69% (inactive),-4.43% (inactive),-9.61% (inactive),99.7% (inactive),0.04 (inactive),-5% (inactive),-4% (inactive)
Cc1coc2c1c(C)cc1oc(=O)c(Cc3ccccc3)c(C)c12,100% (inactive),98.7% (inactive),102% (inactive),93.7% (inactive),101% (inactive),56.9%,138% (inactive),-11.8% (inactive),90.7% (inactive),-1% (inactive),-0.64% (inactive),16.9% (inactive),18.1% (active),97.9% (inactive),-0.14 (inactive),1% (inactive),-8.96% (inactive)
Cc1ccc(-c2nn(-c3cccc(F)c3)cc2CN2CCN(c3ccccn3)CC2)o1,101% (inactive),107% (inactive),92% (inactive),123% (inactive),101% (inactive),54.2%,2920% (inactive),0.94% (inactive),95.7% (inactive),5% (inactive),25.4% (inactive),5.48% (inactive),-6.07% (inactive),101% (inactive),0.37 (inactive),12% (inactive),-23.2% (inactive)
CCOC(=O)C(NC(=O)CCC(=O)Nc1ccc(S(N)(=O)=O)cc1)C(O)c1ccccc1 (stereo not drawn),96.5% (inactive),103% (inactive),100% (inactive),106% (inactive),101% (inactive),57.6%,361% (inactive),15.1% (inactive),102% (inactive),6% (inactive),-25.5% (inactive),5.81% (inactive),-6.43% (inactive),101% (inactive),0 (inactive),7% (inactive),-7.94% (inactive)
COC(=O)C1=C(C)N(C)C(=S)NC1c1ccc(Cl)cc1 (stereo not drawn),99.8% (inactive),95.6% (inactive),98.6% (inactive),98% (inactive),88.8% (inactive),63%,138% (inactive),-2.43% (inactive),99.9% (inactive),3% (inactive),-27.7% (inactive),0.15% (inactive),0.83% (inactive),97.9% (inactive),-0.04 (inactive),7% (inactive),-10.4% (inactive)
CC(C)=CCC/C(C)=C/CC/C(C)=N/O,97.4% (inactive),115% (inactive),91% (inactive),108% (inactive),93.5% (inactive),59.7%,199% (inactive),6.4% (inactive),97.4% (inactive),4% (inactive),3.47% (inactive),-1.05% (inactive),-1.49% (inactive),103% (inactive),0.08 (inactive),-63% (inactive),-2.4% (inactive)
CC(NC(=O)c1ccc(N2CCNCC2)c([N+](=O)[O-])c1)C12CC3CC(CC(C3)C1)C2 (stereo not drawn),92.8% (inactive),111% (inactive),101% (inactive),114% (inactive),92.6% (inactive),56.9%,87.2% (inactive),9.13% (inactive),101% (inactive),-1% (inactive),-1.73% (inactive),-4.72% (inactive),0.8% (inactive),98.2% (inactive),-0.1 (inactive),7% (inactive),-23.2% (inactive)
C/C=C/c1ccc(OCCCCN2CC(C)CC(C)C2)c(OC)c1 (stereo not drawn),102% (inactive),107% (inactive),106% (inactive),96.6% (inactive),97.2% (inactive),58.6%,52.4% (inactive),8.88% (inactive),104% (inactive),-1% (inactive),-1.02% (inactive),39.6% (inactive),-3.37% (inactive),99.7% (inactive),0.02 (inactive),-10% (inactive),-1.71% (inactive)
COc1ccc(-c2cc(C(=O)N3CCOCC3)c3cc(C)ccc3n2)cc1,91.1% (inactive),102% (inactive),101% (inactive),110% (inactive),107% (inactive),73.1%,206% (inactive),-8.78% (inactive),92% (inactive),1% (inactive),-16.3% (inactive),9.71% (inactive),-6.37% (inactive),104% (inactive),-0.09 (inactive),7% (inactive),9.79% (inactive)
